For 35 compounds, composite z-score results are on record in PubChem BioAssay.

Activity calls are given as the source filed them.

For the assay, the target named is Dihydroorotate dehydrogenase (quinone), mitochondrial (Plasmodium falciparum (isolate 3D7)) (UniProt Q08210). The assay can be described thus: inhibition of P. falciparum DHODH – biochemical, C-terminal His tag, absorbance 600 nm, primary screen (AID 1175).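 Also: recombinant parasite enzyme with a five histidine tag at its C terminus; test concentration not given here.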 Conditions: PfDHODH enzyme, DCIP absorbance 600 nm; higher = more signal, called active from +8 up or from −8 down.
Dihydroorotate dehydrogenase (quinone), mitochondrial (Plasmodium falciparum (isolate 3D7)), sequence (Q08210 whole entry, looked up): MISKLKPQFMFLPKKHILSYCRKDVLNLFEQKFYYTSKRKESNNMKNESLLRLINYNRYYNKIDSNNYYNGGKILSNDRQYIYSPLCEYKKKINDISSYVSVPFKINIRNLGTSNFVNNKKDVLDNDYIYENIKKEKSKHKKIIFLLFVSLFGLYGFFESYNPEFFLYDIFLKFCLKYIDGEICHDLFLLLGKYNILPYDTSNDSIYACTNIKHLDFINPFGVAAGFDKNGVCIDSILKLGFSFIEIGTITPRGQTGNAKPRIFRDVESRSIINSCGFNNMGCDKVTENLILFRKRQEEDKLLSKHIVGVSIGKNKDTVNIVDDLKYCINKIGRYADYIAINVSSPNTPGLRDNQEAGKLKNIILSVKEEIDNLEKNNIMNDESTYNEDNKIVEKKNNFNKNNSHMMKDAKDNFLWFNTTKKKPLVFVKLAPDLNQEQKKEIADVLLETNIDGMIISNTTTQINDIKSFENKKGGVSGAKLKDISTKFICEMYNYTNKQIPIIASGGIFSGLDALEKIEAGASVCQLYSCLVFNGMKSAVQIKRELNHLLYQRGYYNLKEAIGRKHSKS
Consider `CCOC(=O)C[C@H]1[C@H](OC(=O)Cc2ccc3c(c2)OCO3)[C@@H](NC(=O)c2ccc(-c3ccccc3)cc2)c2cc(OCCCO)ccc2N1C(=O)Cc1ccc(OC)cc1`, for which the composite z-score was -1.32 (inactive).

As for `C=CCNC(=O)[C@H]1[C@@H]2C(=O)O[C@@H](c3ccccc3)[C@@H](c3ccccc3)N2[C@@H](c2ccc(O)cc2)[C@]12C(=O)N(C(=O)OCCOC)c1ccc(C#CCNC(N)=O)cc12`, the composite z-score was 0.132 (inactive). `NCCCCCNC(=O)[C@@H]1C[C@@H]2C(=O)NCC(=O)N2[C@@H]1c1ccc(O)cc1`: the composite z-score is -1.28 (inactive).

For `C[N+](C)(C)CCCC[C@@H]1NC(=O)[C@@H]2C[C@H](C(=O)NCCCCCN)[C@H](c3cccc(OCCO)c3)N2C1=O`, the composite z-score is -0.76 (inactive). With `COc1cc(CO)cc(I)c1O[C@H]1C=C(C(=O)NCCO)C[C@@H](N(CCN2CCOCC2)C(=O)C2CCOC2)[C@@H]1O` (stereo not given in full), the composite z-score was 0.938 (inactive). As for `[N-]=[N+]=NCc1ccccc1[C@@H]1OC(c2ccc(OCCCO)cc2)=N[C@]1(Cc1ccccc1N=[N+]=[N-])C(=O)N1CCOCC1`, the figure is -0.52 (inactive); as for `O=C1NCC(=O)N2[C@@H]1C[C@@H](C(=O)O)[C@H]2c1cccc(OCCO)c1`, 0.97 (inactive).

As for `COc1ccc([Si](C)(C)[C@H]2[C@H](CCO)O[C@@]3(C(=O)N(Cc4ccc(N5C(=O)COc6ccccc65)cc4)c4ccccc43)[C@@H]2C)cc1`, the composite z-score was -0.349 (inactive).

In the case of `O=C1c2ccccc2[C@@]2(Cc3ccccc3N(CCN3CCOCC3)C2=O)[C@H](c2ccc(CO)cc2)N1Cc1ccccc1`, the composite z-score was -4.94 (inactive). Under `COc1ccc([Si](C)(C)[C@@H]2[C@@H](CC(=O)N3Cc4ccccc4C[C@H]3CO)O[C@]3(C(=O)N(C)c4c(Br)cc(C)cc43)[C@H]2C)cc1` stands 0.961 (inactive); under `CCOC(=O)C[C@H]1[C@H](OC(=O)Cc2ccc3c(c2)OCO3)[C@@H](NC(=O)c2ccc3ccccc3c2)c2cc(OCCCO)ccc2N1C(=O)c1ccccc1`, -0.777 (inactive); under `CN1C(=O)C2C=CC(C(O)c3ccccc3)N(Nc3ccccc3)C2C1=O` (stereo not given), 0.0323 (inactive). On to `CC(C)c1ccc(NN2C(C(O)C(c3ccccc3)c3ccccc3)C=CC3C(=O)N(c4ccccc4)C(=O)C32)cc1` (stereo not given), for which the composite z-score was 0.704 (inactive). As for `C=C(CCCC)C(=O)CC[C@H](OC(=O)c1cccnc1)c1ccccc1OCCO`, the composite z-score is -0.363 (inactive). As to `CC(C)[C@@H](CO)NC(=O)[C@H]1[C@@H](c2ccccc2)N(c2ccccc2)O[C@@H]1C`, the composite z-score is -0.857 (inactive). In the case of `CCOC(=O)[C@H]1CC=C2CC1C(=O)N1CCC[C@@H]1[C@@H]2O[Si](C)(C)C(C)(C)C` (stereo not given in full), the composite z-score is -0.458 (inactive). As for `O=C(O)[C@@]1(CCS(=O)(=O)c2ccccc2)COC(c2ccc(OCCCO)cc2)=N1`, the figure is 0.0614 (inactive); as for `CCOC(=O)[C@H]1C/C=C/C[C@H](C(=O)OCC)C(=O)O[C@H]2[C@@H](OC)O[C@H](CO)[C@@H](OC(=O)Nc3ccc(C#N)cc3)[C@@H]2OC1=O`, -1.26 (inactive). On to `COCCOC(=O)N1C(=O)[C@@]2(c3cc(C#CC4=CCCCC4)ccc31)[C@H](C(=O)N1CCc3cc(OC)c(OC)cc3C1)[C@H]1C(=O)O[C@H](c3ccccc3)[C@H](c3ccccc3)N1[C@@H]2c1ccc(OCCO)cc1`, for which the composite z-score was -0.352 (inactive).

As for `C#CCN(CC=C(C)C)[C@H](CO)c1ccccc1`, the composite z-score was -2.54 (inactive). With `COc1ccc(C(O)C2C=CC3C(=O)N(c4ccccc4)C(=O)C3N2Nc2ccccc2F)cc1OCc1ccccc1` (stereo not given), the composite z-score was -0.318 (inactive).

For the compound `COc1ccc(C(=O)Nc2ccc(CN3C(=O)[C@@]4(O[C@@H](CC(=O)N5CCC[C@H]5CO)[C@H]([Si](C)(C)c5ccc(OC)cc5)[C@H]4C)c4ccccc43)cc2)cc1`, the composite z-score is -6.57 (inactive). Under `CCOC(=O)C=Cc1cc([N+](=O)[O-])ccc1O` stands -4.74 (inactive). For `CCOc1cc(C(O)C2C=CC3C(=O)N(c4ccccc4)C(=O)C3N2Nc2ccccc2)ccc1O` (stereo not given), the composite z-score is 0.392 (inactive). As for `CCOC(=O)C[C@H]1[C@H](OC(=O)c2cc3ccccc3oc2=O)[C@@H](NC(=O)Cc2ccc(OC)cc2)c2cc(OCCCO)ccc2N1C(=O)c1ccccc1`, the figure is -2.42 (inactive). In the case of `O=C(NCc1ccc(F)cc1)[C@H]1C[C@H]2C(=O)N[C@@H](Cc3ccccc3)C(=O)N2[C@H]1c1ccc(O)cc1`, the composite z-score is -0.0513 (inactive).

With `O=C(c1ccccc1)N1Cc2ccccc2[C@@H]2OC(c3ccc(OCCCO)cc3)=N[C@]2(Cc2ccccc2)C1=O`, the composite z-score is 0.369 (inactive). On to `COc1ccc(C(=O)Nc2ccc(CN3C(=O)[C@@]4(O[C@@H](CCO)[C@H]([Si](C)(C)c5ccc(OC)cc5)[C@H]4C)c4ccccc43)cc2)cc1`, for which the composite z-score was -0.851 (inactive).

As to `COc1ccc([Si](C)(C)[C@H]2[C@H](CCn3cc([C@H](O)c4ccccc4)nn3)O[C@@]3(C(=O)N(Cc4cccc(N5CCOC5=O)c4)c4ccccc43)[C@@H]2C)cc1`, the composite z-score was -0.351 (inactive). For the compound `CCCC=C(CCC)[C@@H](NS(=O)(=O)c1cccs1)c1ccc(C(=O)OC)cc1`, the composite z-score was 0.335 (inactive). Under `O=C(NCc1ccccc1)[C@@]1(Cc2ccccc2)N=C(c2ccc(OCCCO)cc2)O[C@H]1c1ccccc1` stands 0.987 (inactive). `COC(=O)c1c(CC[C@@H](CO)NC(=O)N[C@@H](C)Cn2cc(C3(O)CCCCC3)nn2)oc(C(C)=O)c1C(=O)OC`: the composite z-score was -2.71 (inactive). Under `O=C1O[C@H](c2ccccc2)[C@H](c2ccccc2)N2[C@H]1[C@@H](C(=O)O)[C@]1(C(=O)Nc3ccc(C#CCCO)cc31)[C@H]2c1ccc(O)cc1` stands 0.158 (inactive); under `CC(C)C[C@H]1NC(=O)[C@@]23C(=O)N[C@@H](Cc4ccccc4)C2[C@H](C)[C@@]2(C)O[C@H]2C3/C=C/C/C=C\CNC(=O)[C@H](Cc2ccccc2)NC1=O` (stereo not given in full), -0.259 (inactive); under `COc1ccc(C#Cc2ccc3c(c2)[C@]2(C(=O)N3)[C@H](c3ccccc3OCCO)N3[C@H](c4ccccc4)[C@H](c4ccccc4)OC(=O)[C@H]3[C@@H]2C(=O)O)cc1`, -24.8 (active).
